CYP2C9 inh: inhibitors of human CYP2C9; inhibition, % at 5 µM; CYP2C9 Supersomes, luciferin-H conversion, luminescence; actives 20% (n = 96,000); P11712; AID 777;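 active = blocking of liver enzyme CYP2C9 beyond about 50% at 5 µM, limit read from the data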
CYP2C19 inhib: inhibitors of human CYP2C19; P33261; CYP2C19 Supersomes, luciferin-H EGE luminescence, 30 min; inhibition, % at 5 µM; actives 21% (n = 96,000);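 active = CYP2C19 inhibition above a set limit at 5 µM in the primary screen, cut at about 50% in these data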;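 also: plate controls were negative control wells for no effect and 2.5 mM tranylcypromine positive control for full effect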
Target sequence (P33261 whole entry, looked up): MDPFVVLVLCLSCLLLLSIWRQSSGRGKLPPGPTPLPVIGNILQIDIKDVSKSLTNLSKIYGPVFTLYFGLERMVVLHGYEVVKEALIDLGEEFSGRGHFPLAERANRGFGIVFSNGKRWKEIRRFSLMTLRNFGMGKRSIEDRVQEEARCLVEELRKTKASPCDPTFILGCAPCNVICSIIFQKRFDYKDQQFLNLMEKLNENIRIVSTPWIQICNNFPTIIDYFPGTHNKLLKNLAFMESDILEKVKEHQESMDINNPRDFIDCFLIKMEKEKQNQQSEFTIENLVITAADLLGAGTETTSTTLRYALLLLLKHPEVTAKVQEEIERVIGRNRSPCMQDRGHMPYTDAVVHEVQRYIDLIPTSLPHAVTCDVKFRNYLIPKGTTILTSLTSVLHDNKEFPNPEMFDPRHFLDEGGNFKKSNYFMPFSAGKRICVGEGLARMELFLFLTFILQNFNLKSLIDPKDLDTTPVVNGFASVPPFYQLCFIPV
CYP2C9 activ: activators of human CYP2C9; P11712; recombinant CYP2C9, luciferin-H conversion, luminescence; active compounds read high; factor 1 = untreated enzyme, 0 = blocked; activation factor at 5 µM; actives 1.4% (n = 96,000); AID 1024;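 active = activation factor of 2 or more for CYP2C9 at a 5 µM dose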;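 also: 0 = sulfaphenazole-blocked wells and 1 = vehicle-only wells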
CYP2C19 act: increases human CYP2C19 enzyme activity | activation factor at 5 µM | 96,000 tested, under 10 active | recombinant CYP2C19, luciferin-H EGE luminescence; active compounds read high; 0 = fully inhibited enzyme, 1 = untreated enzyme | P33261;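 active = activation factor of at least 2 at 5 µM in the primary screen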;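 also: 0 = wells with 2.5 mM tranylcypromine and 1 = vehicle-only wells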
CD11b adhes inh: blocks human CD11b/CD18 adhesion to fibrinogen; K562 CD11b/CD18 adhesion to fibrinogen, ATPlite luminescence; Mn2+ added to activate the integrin; inhibition, % at 10 µM; actives 0.54% (n = 93,000); P05107+P11215;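 active = primary inhibition of 50% or more at 10 µM, then 40% or more on retest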
CD11b adhes enh: CD11b/CD18-fibrinogen binding enhancement. actives 0.07% (n = 93,000). activation, % at 10 µM. K562 CD11b/CD18 adhesion to fibrinogen, ATPlite luminescence;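 active = 10 µM primary screen giving 50% or more activity, confirmed by 40% or more on retest at that dose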
Numbers without * were called inactive; x = not tested or not shown. Shown are actives, neighbours in structure and some others; about 28% of the full set was active somewhere.

SMILES	CYP2C9 inh	CYP2C19 inhib	CYP2C9 activ	CYP2C19 act	CD11b adhes inh	CD11b adhes enh
N/C(=N\OC(=O)c1cc(Cl)ccc1Cl)c1cccnc1	34	72*	0.7	0.3	0	-4
c1ccc(-c2ccc(-c3ccccn3)nn2)nc1	18	56*	0.8	0.4	-7	2
O=C(c1ccc(Cl)c(S(=O)(=O)N2CCCCCC2)c1)N1CCN(c2ccccn2)CC1	57*	25	0.4	0.7	30	-4
COC(=O)c1ccccc1NC(=O)CN(CCc1ccccc1)S(C)(=O)=O	7	52*	0.9	0.5	-13	-2
CC1CCCC(NC(=O)COC(=O)CN2C(=O)C3CCCCC3C2=O)C1C (stereo not drawn)	x	x	x	x	5	1
CCN(CC)S(=O)(=O)c1ccc(-c2nnc(SCC(=O)N3CCOCC3)o2)cc1	32	21	0.7	0.8	7	-2
O=C(Nc1ccccc1)C1=C(N2CCOCC2)/C(=C/c2cccnc2)CC1	67*	87*	0.3	0.1	-3	-5
COc1ccc(CSCC(=O)N/N=C/c2ccccc2OCc2ccccc2)cc1	49	31	0.5	0.7	18	-2
CCOC(=O)c1cn2nc(-c3ccc(OC)cc3)cc2nc1C1CCN(C(=O)OC(C)(C)C)CC1	63*	20	0.4	0.8	-6	-11
CCCCOc1ccc(/C=C2/Sc3ccccc3C2=O)cc1	30	-2	0.7	1	28	-1
N#Cc1nc(-c2cccs2)oc1NCCCN1CCOCC1	25	41	0.8	0.6	-9	0
O=C(C1CC1)N(CCc1ccccc1)Cc1nc2ccccc2c(=O)[nH]1	58*	56*	0.4	0.4	-19	2
O=C(CN1CCC(O)CC1)N1c2ccccc2C=Cc2ccccc21	13	17	0.9	0.8	1	-5
O=C(Nn1cnnc1)c1ccccc1-c1ccccc1	3	-5	1	1	9	-4
COC(=O)c1ccccc1NC(=O)CN(C)S(=O)(=O)c1cc(C)ccc1OC	67*	94*	0.3	0.1	x	-1
CCOC(=O)c1nnn(-c2nonc2N)c1CN1CCCCCC1	0	-2	1	1	-1	0
Cc1ccc2c3c1C(=O)C(=O)N3C(C)(C)CC2C (stereo not drawn)	3	16	1	0.8	1	-2
CCC(C)NC(=O)C1CCCN(S(=O)(=O)c2ccc(-n3cnnn3)cc2)C1 (stereo not drawn)	14	9	0.9	0.9	-1	-4
O=C1C2C3C=CC(C3)C2C(=O)N1CCN1CCN(S(=O)(=O)c2ccc3ccccc3c2)CC1 (stereo not drawn)	-70	34	1.7	0.7	19	0
CC1(C)CC(=O)c2sc(NC(=O)c3ccc4ncsc4c3)nc2C1	17	-14	0.8	1.1	-9	0
CCN(CC)S(=O)(=O)c1cccc(-c2nnc(SCCOc3ccc(Cl)cc3)o2)c1	-97	61*	2*	0.4	21	1
COc1ccc(-c2cc(C(F)(F)F)n3nc(C(=O)NCc4ccco4)cc3n2)cc1OC	69*	76*	0.3	0.2	-4	22
COc1cccc(NCc2cc3c(C(C)(C)C)nn(-c4ccccc4)c3[nH]c2=O)c1	82*	28	0.2	0.7	16	-1
N#Cc1nc(COc2ccc(Cl)cc2Cl)oc1N1CCN(c2ccccc2)CC1	42	58*	0.6	0.4	4	5
COC(C#CCCN(C)C)(c1ccccc1)c1ccccc1	x	x	x	x	-7	2
SMILES	CYP2C9 inh	CYP2C19 inhib	CYP2C9 activ	CYP2C19 act	CD11b adhes inh	CD11b adhes enh
NS(=O)(=O)c1cccc(NC(=O)COC(=O)c2cc(-c3ccc(Cl)cc3)nc3ccccc23)c1	x	x	x	x	8	1
CC(C)C(=O)N1CCN(c2ccccc2N)CC1	16	31	0.8	0.7	-15	0
O=C(COc1ccc(Br)cc1)N1CCN(c2ccc([N+](=O)[O-])c(N3CCCCC3)c2)CC1	x	x	x	x	11	-2
CC(C)OC(=O)c1cccc(C(=O)OCc2ccco2)n1	15	15	0.8	0.8	4	-4
CC(=Nc1ccc2c(c1)nc(CO)n2C)C1=C(O)CC(C)(C)CC1=O	26	15	0.7	0.9	-19	2
Clc1ccccc1-c1nn2c(Cn3cnc4ccccc43)nnc2s1	25	58*	0.7	0.4	6	-1
COC(=O)CN1C(=O)Nc2ccc(Br)cc2C1c1ccccc1Cl (stereo not drawn)	25	44	0.8	0.6	11	-4
CCOc1ccccc1NC(=O)CN1C(=O)COc2ccc(Cl)cc21	2	50*	1	0.5	-6	2
COc1cc2c(cc1OC)CN(CC(=O)Nc1ccc(C#N)cc1)CC2	24	23	0.8	0.8	6	1
CC(=O)Nc1ccc(NC(=O)/C(Cl)=C/c2ccccc2)cc1	-3	10	1	0.9	-1	-2
Cc1ccc2c(c1)cc1c(=O)[nH]ncn12	-21	-12	1.2	1.1	x	x
CCOC(=O)C1=C(CN2CCSCC2)NC(=O)NC1c1cc(C)ccc1C (stereo not drawn)	56*	38	0.4	0.6	-32	-3
CCc1cccc(NC(=O)Cn2cccc2)c1	-98	30	2*	0.7	2	-7
Cc1cc(NC(=O)C2CC(=O)OC2c2ccccc2)no1 (stereo not drawn)	12	52*	0.9	0.5	-8	-5
C=CCOc1ccccc1CNn1nnnc1N	-7	35	1.1	0.6	22	-1
O=C(Nc1cccc(NC(=O)c2ccc(-c3cccc(Br)c3)o2)c1)c1ccco1	60*	54*	0.4	0.5	x	x
N#CC(c1ccccc1)N(CCCCl)C(=O)c1ccccc1 (stereo not drawn)	x	x	x	x	12	0
Cc1ccc(C)c(-n2c(SCC(=O)Nc3nonc3C)nnc2-c2ccoc2C)c1	82*	36	0.2	0.6	-3	4
COc1ccc(Cl)cc1-n1c(=S)sc2c(=O)[nH]c(SCC(=O)NCC3CCCO3)nc21 (stereo not drawn)	53*	3	0.5	1	6	0
CCN(CC)S(=O)(=O)c1ccc(-c2ccc(S(=O)(=O)N(CC)CC)cc2)cc1	37	9	0.6	0.9	31	-4
CCCc1cc(=O)[nH]c(SCc2ccc(Cl)cc2)n1	72*	86*	0.3	0.1	-30	-2
COc1ccccc1-c1nc(C#N)c(N2CCCCCC2)o1	-25	23	1.3	0.8	35	-2

High-throughput results as filed in PubChem.
